Data published in PubChem BioAssay AID1159580 (chemical genetic matrix, 2015).
About 2,000 (36%) of roughly 5,500 compounds were called active. Not shown: some 18% with an inconclusive outcome. Some of the results follow. A number with no mark means an inactive call. No stated cut-off is given here; in the data, active means normalized growth mostly below about 0.91 (no sharp cut-off); inconclusive means no clear call, values can overlap the other calls; inactive means mostly above about 0.92.

Test: chemical genetic growth profiling, strain panel (AID 1159580);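 further: tested at 20 µM; growth read once vehicle control cultures reached saturation at 30 °C; 1 = growth at the plate median or of vehicle wells; lower values mean less growth of the strain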
Conditions: growth OD
[1] = S. cerevisiae deletion strains, locus YGR078C, strain PAC10, active compounds read low
[2] = S. cerevisiae deletion strains, locus YMR263W, strain SAP30, active compounds read low
[3] = S. cerevisiae deletion strains, locus YNL322C, strain KRE1, active compounds read low
[4] = S. cerevisiae deletion strains, locus YPL241C, strain CIN2, active compounds read low
[5] = S. cerevisiae deletion strains, locus YDL101C, strain DUN1, active compounds read low
[6] = S. cerevisiae deletion strains, locus YHR030C, strain SLT2, active compounds read low

Structure (SMILES): COc1ccc2c(c1)c(CC(=O)N1CCOCC1)c(C)n2C(=O)c1ccc(Cl)cc1
- normalized growth (S. cerevisiae deletion strains, locus YAL040C, strain CLN3, active compounds read low): 0.996
- normalized growth (S. cerevisiae deletion strains, locus YCL061C, strain MRC1 (second series), active compounds read low): 1.01
- normalized growth (S. cerevisiae deletion strains, locus YDR363W, strain ESC2, active compounds read low): 1.03
- normalized growth (S. cerevisiae deletion strains, locus YER002W, strain NOP16, active compounds read low): 0.998
- normalized growth [1]: 1.01
- normalized growth (S. cerevisiae deletion strains, locus YGR229C, strain SMI1, active compounds read low): 1
- normalized growth [2]: 1.01
- normalized growth (S. cerevisiae deletion strains, locus YNL175C, strain NOP13, active compounds read low): 1.01
- normalized growth (S. cerevisiae deletion strains, locus YNL197C, strain WHI3, active compounds read low): 1.01
- normalized growth (S. cerevisiae deletion strains, locus YNL224C, strain SQS1, active compounds read low): 0.993
- normalized growth [3]: 1.01
- normalized growth (S. cerevisiae deletion strains, locus YOR083W, strain WHI5 (second series), active compounds read low): 0.999
- normalized growth [4]: 1.01

Structure (SMILES): O=S(=O)(CCN1CCOCC1)c1ccc(Cl)cc1
- normalized growth (S. cerevisiae deletion strains, locus YAL013W, strain DEP1, active compounds read low): 0.995
- normalized growth (S. cerevisiae deletion strains, locus YBR229C, strain ROT2, active compounds read low): 0.982
- normalized growth [5]: 0.967
- normalized growth (S. cerevisiae deletion strains, locus YDL134C, strain PPH21, active compounds read low): 0.993
- normalized growth (S. cerevisiae deletion strains, locus YDR150W, strain NUM1, active compounds read low): 1.01
- normalized growth (S. cerevisiae deletion strains, locus YEL061C, strain CIN8, active compounds read low): 0.993
- normalized growth [1]: 0.983
- normalized growth [6]: 1.06
- normalized growth (S. cerevisiae deletion strains, locus YHR087W, strain rtc3, active compounds read low): 0.982
- normalized growth (S. cerevisiae deletion strains, locus YJR043C, strain POL32, active compounds read low): 1
- normalized growth (S. cerevisiae deletion strains, locus YJR075W, strain HOC1, active compounds read low): 0.998
- normalized growth (S. cerevisiae deletion strains, locus YLR039C, strain RIC1, active compounds read low): 1
- normalized growth (S. cerevisiae deletion strains, locus YLR058C, strain SHM2 (second series), active compounds read low): 0.963
- normalized growth (S. cerevisiae deletion strains, locus YLR085C, strain ARP6, active compounds read low): 0.974
- normalized growth (S. cerevisiae deletion strains, locus YLR262C, strain YPT6, active compounds read low): 1.07
- normalized growth (S. cerevisiae deletion strains, locus YML094W, strain GIM5, active compounds read low): 0.982
- normalized growth (S. cerevisiae deletion strains, locus YMR219W, strain ESC1, active compounds read low): 0.982
- normalized growth [2]: 0.99
- normalized growth (S. cerevisiae deletion strains, locus YNL128W, strain TEP1, active compounds read low): 0.987
- normalized growth (S. cerevisiae deletion strains, locus YNL153C, strain GIM3, active compounds read low): 1.01
- normalized growth (S. cerevisiae deletion strains, locus YNL298W, strain CLA4 (second series), active compounds read low): 0.996
- normalized growth [3]: 0.985
- normalized growth (S. cerevisiae deletion strains, locus YNR030W, strain Alg12, active compounds read low): 0.987
- normalized growth (S. cerevisiae deletion strains, locus YPL055C, strain LGE1, active compounds read low): 0.982
- normalized growth [4]: 0.986
- normalized growth (S. cerevisiae deletion strains, locus YPR135W, strain CTF4, active compounds read low): 1.15
- normalized growth (S. cerevisiae strains, strain wild type, active compounds read low): 0.976

Structure (SMILES): Clc1ccc2c(c1)c1ccccc1n2CN1CCOCC1
- normalized growth (S. cerevisiae deletion strains, locus YAR019C, strain CDC15, active compounds read low): 0.935
- normalized growth (S. cerevisiae deletion strains, locus YBL105C, strain PKC1, active compounds read low): 0.941
- normalized growth (S. cerevisiae deletion strains, locus YBR135W, strain CKS1, active compounds read low): 0.925
- normalized growth (S. cerevisiae deletion strains, locus YBR136W, strain MEC1, active compounds read low): 0.957
- normalized growth (S. cerevisiae deletion strains, locus YBR160W, strain CDC28, active compounds read low): 0.945
- normalized growth (S. cerevisiae deletion strains, locus YDL017W, strain CDC7, active compounds read low): 0.938
- normalized growth (S. cerevisiae deletion strains, locus YDL028C, strain MPS1, active compounds read low): 0.95
- normalized growth [5]: 0.975
- normalized growth (S. cerevisiae deletion strains, locus YDL108W, strain KIN28, active compounds read low): 0.949
- normalized growth (S. cerevisiae deletion strains, locus YDL132W, strain cdc53, active compounds read low): 0.918
- normalized growth (S. cerevisiae deletion strains, locus YDL214C, strain PRR2, active compounds read low): 0.753
- normalized growth (S. cerevisiae deletion strains, locus YDR052C, strain DBF4, active compounds read low): 0.951
- normalized growth (S. cerevisiae deletion strains, locus YDR054C, strain cdc34, active compounds read low): 0.926
- normalized growth (S. cerevisiae deletion strains, locus YDR226W, strain ADK1, active compounds read low): 0.933
- normalized growth (S. cerevisiae deletion strains, locus YDR477W, strain SNF1, active compounds read low): 0.541 (active)
- normalized growth (S. cerevisiae deletion strains, locus YER123W, strain YCK3, active compounds read low): 0.588 (active)
- normalized growth (S. cerevisiae deletion strains, locus YER133W, strain GLC7, active compounds read low): 0.641 (active)
- normalized growth (S. cerevisiae deletion strains, locus YFL009W, strain cdc4, active compounds read low): 0.934
- normalized growth (S. cerevisiae deletion strains, locus YFL029C, strain CAK1, active compounds read low): 0.917
- normalized growth (S. cerevisiae deletion strains, locus YFR003C, strain YPI1, active compounds read low): 0.945
- normalized growth (S. cerevisiae deletion strains, locus YFR019W, strain FAB1, active compounds read low): 0.894
- normalized growth (S. cerevisiae deletion strains, locus YFR028C, strain CDC14, active compounds read low): 0.952
- normalized growth (S. cerevisiae deletion strains, locus YGR040W, strain KSS1, active compounds read low): 0.592 (active)
- normalized growth (S. cerevisiae deletion strains, locus YGR052W, strain FMP48, active compounds read low): 0.603
- normalized growth (S. cerevisiae deletion strains, locus YGR092W, strain DBF2, active compounds read low): 0.208 (active)
- normalized growth [6]: 0.679 (active)
- normalized growth (S. cerevisiae deletion strains, locus YHR079C, strain IRE1, active compounds read low): 0.79
- normalized growth (S. cerevisiae deletion strains, locus YHR082C, strain KSP1, active compounds read low): 0.764
- normalized growth (S. cerevisiae deletion strains, locus YHR205W, strain SCH9, active compounds read low): 0.714
- normalized growth (S. cerevisiae deletion strains, locus YIL147C, strain SLN1, active compounds read low): 0.944
- normalized growth (S. cerevisiae deletion strains, locus YJL095W, strain BCK1, active compounds read low): 0.724
- normalized growth (S. cerevisiae deletion strains, locus YJL128C, strain PBS2, active compounds read low): 0.921
- normalized growth (S. cerevisiae deletion strains, locus YJL157C, strain FAR1, active compounds read low): 0.722
- normalized growth (S. cerevisiae deletion strains, locus YJR016C, strain ILV3, active compounds read low): 0.943
- normalized growth (S. cerevisiae deletion strains, locus YJR066W, strain TOR1 (second series), active compounds read low): 0.738
- normalized growth (S. cerevisiae deletion strains, locus YJR066W, strain TOR1, active compounds read low): 0.619
- normalized growth (S. cerevisiae deletion strains, locus YKL048C, strain ELM1, active compounds read low): 0.696 (active)
- normalized growth (S. cerevisiae deletion strains, locus YKL067W, strain YNK1, active compounds read low): 0.709 (active)
- normalized growth (S. cerevisiae deletion strains, locus YKL101W, strain HSL1, active compounds read low): 0.728
- normalized growth (S. cerevisiae deletion strains, locus YKL193C, strain SDS22, active compounds read low): 0.916
- normalized growth (S. cerevisiae deletion strains, locus YKL203C, strain TOR2, active compounds read low): 0.598 (active)
- normalized growth (S. cerevisiae deletion strains, locus YLR113W, strain HOG1, active compounds read low): 0.755 (active)
- normalized growth (S. cerevisiae deletion strains, locus YLR133W, strain CKI1, active compounds read low): 0.776
- normalized growth (S. cerevisiae deletion strains, locus YLR403W, strain SFP1, active compounds read low): 0.612 (active)
- normalized growth (S. cerevisiae deletion strains, locus YML070W, strain DAK1, active compounds read low): 0.748
- normalized growth (S. cerevisiae deletion strains, locus YMR001C, strain CDC5, active compounds read low): 0.92
- normalized growth (S. cerevisiae deletion strains, locus YMR205C, strain PFK2 (second series), active compounds read low): 0.757
- normalized growth (S. cerevisiae deletion strains, locus YMR277W, strain FCP1, active compounds read low): 0.929
- normalized growth (S. cerevisiae deletion strains, locus YNL006W, strain LST8, active compounds read low): 0.934
- normalized growth (S. cerevisiae deletion strains, locus YNL020C, strain ARK1, active compounds read low): 0.771
- normalized growth (S. cerevisiae deletion strains, locus YNL161W, strain CBK1, active compounds read low): 0.928
- normalized growth (S. cerevisiae deletion strains, locus YNL183C, strain NPR1, active compounds read low): 0.658
- normalized growth (S. cerevisiae deletion strains, locus YNL207W, strain RIO2, active compounds read low): 0.914
- normalized growth (S. cerevisiae deletion strains, locus YNL222W, strain SSU72, active compounds read low): 0.927
- normalized growth (S. cerevisiae deletion strains, locus YNL307C, strain MCK1 (second series), active compounds read low): 0.602 (active)
- normalized growth (S. cerevisiae deletion strains, locus YOL078W, strain AVO1, active compounds read low): 0.93
- normalized growth (S. cerevisiae deletion strains, locus YOL136C, strain PFK27, active compounds read low): 0.72
- normalized growth (S. cerevisiae deletion strains, locus YOR061W, strain CKA2, active compounds read low): 0.558 (active)
- normalized growth (S. cerevisiae deletion strains, locus YOR119C, strain RIO1, active compounds read low): 0.501 (active)
- normalized growth (S. cerevisiae deletion strains, locus YOR231W, strain MKK1, active compounds read low): 0.834
- normalized growth (S. cerevisiae deletion strains, locus YOR329C, strain SCD5, active compounds read low): 0.934
- normalized growth (S. cerevisiae deletion strains, locus YPL031C, strain PHO85, active compounds read low): 0.545 (active)
- normalized growth (S. cerevisiae deletion strains, locus YPL153C, strain RAD53, active compounds read low): 0.786
- normalized growth (S. cerevisiae deletion strains, locus YPL204W, strain HRR25, active compounds read low): 0.641 (active)
- normalized growth (S. cerevisiae deletion strains, locus YPL209C, strain IPL1, active compounds read low): 0.939
- normalized growth (S. cerevisiae deletion strains, locus YPL256C, strain CLN2, active compounds read low): 0.823 (active)
- normalized growth (S. cerevisiae deletion strains, locus YPR025C, strain CCL1, active compounds read low): 0.934
- normalized growth (S. cerevisiae deletion strains, locus YPR106W, strain ISR1, active compounds read low): 0.94
- normalized growth (S. cerevisiae deletion strains, locus YPR111W, strain DBF20, active compounds read low): 0.939
- normalized growth (S. cerevisiae deletion strains, strain NNK1, active compounds read low): 0.949
- normalized growth (S. cerevisiae deletion strains, strain TSCII, active compounds read low): 0.912
